ELG1 genotox – qHTS screen for small molecules that induce genotoxicity in human embryonic kidney (HEK293T) cells expressing luciferase-tagged ELG1; AID 504466, 2011; 330,000 compounds, 1.3% hits; HEK293T ELG1-luciferase reporter, luminescence, 16 h; Potency, µM (titrated, usually from 46 µM), hits mostly activators; further: nearly all actives have a fitted effect of over 60% in size
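Cells (2,000/well) expressing the ELG1-luciferase fusion are dosed by pin tool and kept 16 hr at 37 °C, 5% CO2. Signal comes from ONE-Glo luciferase reagent after 30 min at room temperature.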
FLuc counter – qHTS profiling assay for firefly luciferase inhibitor/activator using purifed enzyme and Km concentrations of substrates (counterscreen for miR-21 project); Luciferin 4-monooxygenase (Photinus pyralis), P08659; purified FLuc, Km substrates, luminescence inhibition; Potency, µM (series often up to 57.5 µM), hits mostly inhibitors; 360,000 compounds, 6.9% hits; AID 588342, 2011; further: nearly all actives have a fitted effect of over 55% in size
Target sequence (P08659 whole entry, looked up): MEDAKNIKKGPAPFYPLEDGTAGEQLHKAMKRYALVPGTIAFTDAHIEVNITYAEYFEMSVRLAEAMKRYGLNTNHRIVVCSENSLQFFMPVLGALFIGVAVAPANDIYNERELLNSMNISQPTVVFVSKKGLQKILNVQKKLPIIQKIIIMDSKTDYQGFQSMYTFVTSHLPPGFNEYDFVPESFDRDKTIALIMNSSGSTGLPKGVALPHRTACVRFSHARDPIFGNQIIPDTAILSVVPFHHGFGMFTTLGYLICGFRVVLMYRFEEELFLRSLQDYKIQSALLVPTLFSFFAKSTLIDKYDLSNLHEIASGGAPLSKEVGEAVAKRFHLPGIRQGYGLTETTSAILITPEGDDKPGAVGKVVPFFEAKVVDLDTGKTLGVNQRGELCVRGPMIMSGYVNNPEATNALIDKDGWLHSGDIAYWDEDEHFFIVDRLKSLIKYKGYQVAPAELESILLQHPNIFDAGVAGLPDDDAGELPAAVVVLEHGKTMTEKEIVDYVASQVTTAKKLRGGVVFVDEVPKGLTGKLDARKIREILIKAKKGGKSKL
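Biochemical qHTS of compounds, final roughly 60 µM downward over six points, against 10 nM purified firefly luciferase using Km concentrations of substrates (10 uM D-luciferin, 10 uM ATP) in Tris acetate pH 7.5 buffer; luminescence output.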
SMN2 splice up – qHTS Assay for Enhancers of SMN2 Splice Variant Expression | HEK293 SMN2-luciferase splicing reporter, luminescence, 30-36 h | Potency, µM (top dose mostly 46.1 µM), usual class: activators | 210,000 compounds, 2.8% hits | AID 1458, 2008; further: nearly all actives have a fitted effect of over 55% in size
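HEK293 cells carry an SMN2 minigene-luciferase reporter in which exon 7 inclusion puts luciferase in frame. Cells were seeded at 2000 cells/well, attached for 10-12 hours, then exposed to compounds for 30-36 hours at 37C before ONE-Glo luminescence.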
Rab9 prom act – qHTS Assay for Rab9 Promoter Activators. Huh7 Rab9 promoter-luciferase reporter, luminescence, 24 h. Potency, µM (highest dose often 9.22 µM), most hits filed as activators. 320,000 compounds, 2.8% hits. AID 485297, 2010; further: nearly all actives have a fitted effect of over 60% in size
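Using Huh7 cells stably transfected with Rab9 promoter–luciferase, compounds were incubated 24 h at 37 °C, 5% CO2; luciferase luminescence was read 10 min after reagent addition.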
NPC1 prom act – qHTS Assay for NPC1 Promoter Activators | Huh7 NPC1 promoter luciferase reporter, 24 h | 320,000 compounds, 2.4% hits | Potency, µM (titrated, usually from 9.22 µM), usual class: activators | AID 485313, 2010; further: nearly all actives have a fitted effect of over 60% in size
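Luminescence read-out of NPC1 promoter-driven luciferase in stably transfected Huh7 cells; compounds delivered in DMSO and left 24 h at 37C, 5% CO2, qHTS titration format.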
Each line names hits and unclear results; the compound was inactive in the other large screens. Only some compounds are listed: those with a hit (about 7.5% of all), similar ones and a draw of the others. The call rests on the fitted dose curve; in most records, active means well fitted curve in the direction sought with a large enough effect; inconclusive means small, poorly fitted or top-dose-only effect, or another doubt; inactive means no such curve, though single readings can be large; an effect the other way counts as inactive or inconclusive.

CCc1ccc(C(=O)CSc2nnc(C3CC3)n2C2CC2)cc1	none (no result: FLuc counter, SMN2 splice up)
COc1ccc(-n2c(SCC(N)=O)nnc2-c2ccc(NS(=O)(=O)c3ccc(C)cc3)cc2)cc1	none
Cc1ccc(-c2csc(NC(=O)c3ccc(C)o3)n2)cc1	FLuc counter inconclusive
Cn1cc(CNCc2ccc(OC(F)(F)F)cc2)c(-c2ccc3c(c2)OCCO3)n1	none (no result: SMN2 splice up)
O=C(Nc1nnc(-c2ccccc2F)s1)C1CCCO1 (centres undefined)	ELG1 genotox inconclusive, FLuc counter 15µM, SMN2 splice up 5µM, Rab9 prom act 2.5µM, NPC1 prom act 3.5µM
COc1ccc(CN(CC(=O)NC2CCCC2)C(=O)c2ccc(-c3ccccc3)[nH]2)cc1	none
Cc1ccn2cc(-c3ccc(NS(=O)(=O)c4ccccc4)cc3)nc2c1	FLuc counter inconclusive
Cc1cc(C(=O)N/N=C/C=C/c2ccc3c(c2)OCO3)n[nH]1	FLuc counter 15.1µM
Cc1cccc(CSc2ccc(-c3ccco3)nn2)c1	ELG1 genotox inconclusive, FLuc counter 12µM, SMN2 splice up inconclusive, Rab9 prom act inconclusive, NPC1 prom act inconclusive
COc1ccc(Nc2nc3ccccc3n3c(N)nnc23)cc1	FLuc counter 9.5µM (no result: ELG1 genotox, Rab9 prom act, NPC1 prom act)
COc1ccc(NC(=O)c2c(C)oc3ccc(O)c(CN4CCOCC4)c23)cc1	none (no result: ELG1 genotox, Rab9 prom act, NPC1 prom act)
COc1ccccc1C(O)Cc1nc2ccccc2n1C (centres undefined)	ELG1 genotox inconclusive, FLuc counter inconclusive, Rab9 prom act inconclusive
CC(=S)/C=C1\Sc2ccccc2N1C	none
COc1ccc(-c2cn3cc(Br)cnc3n2)cc1	ELG1 genotox 20.6µM, FLuc counter inconclusive, SMN2 splice up 10µM, Rab9 prom act inconclusive
CCc1ccccc1NC(=O)c1cnn(-c2ccccc2)c1C	FLuc counter inconclusive (no result: SMN2 splice up)
Cc1ccccc1-n1c(SCC(N)=O)nc2sc(-c3ccccc3)cc2c1=O	none
CN(C)c1ccc(/C=C/c2ccncc2)cc1	ELG1 genotox 16µM, FLuc counter inconclusive, SMN2 splice up inconclusive, Rab9 prom act inconclusive, NPC1 prom act inconclusive
N#C/C(=C\c1ccc(Cl)c([N+](=O)[O-])c1)c1ccccn1	ELG1 genotox inconclusive
Cc1cccc(NC(=O)c2ccccc2NC(=O)CCC(=O)O)c1	none
O=C(Nc1cccc(C(=O)O)c1)/C(=C\c1ccco1)NC(=O)c1ccccc1	none (no result: SMN2 splice up)
CC(=O)Oc1oc(-c2ccccc2)nc1/C=N/c1ccccn1	ELG1 genotox inconclusive, FLuc counter 21µM, SMN2 splice up inconclusive
Cc1cc(C(=O)Nc2ccc3c(c2)OCCO3)c(C)o1	ELG1 genotox 4.61µM, FLuc counter 7.57µM, SMN2 splice up 11.2µM, Rab9 prom act 3.16µM, NPC1 prom act inconclusive
COc1ccc(Cc2nc(-c3ccc(Br)o3)no2)cc1OC	FLuc counter inconclusive, Rab9 prom act inconclusive
Cc1cc2nc(SC(C)C(=O)O)[nH]c2cc1C (centres undefined)	FLuc counter 21µM
S=C(Nc1ccc(N2CCOCC2)cc1)Nc1ccc2nc(-c3ccco3)c(-c3ccco3)nc2c1	FLuc counter 15µM
CCCOCc1ccc(O)c2ncccc12	none (no result: SMN2 splice up)
Cc1ccc(CCC(=O)Nc2ccccc2C(=O)O)o1	ELG1 genotox inconclusive, FLuc counter 17µM, Rab9 prom act inconclusive, NPC1 prom act inconclusive (no result: SMN2 splice up)
CCOC(=O)CNC(=O)c1cc(-c2ccc3c(c2)OCCO3)oc1C	ELG1 genotox inconclusive, FLuc counter 9.5µM
Cc1ccc(C(=O)N/N=C\c2ccc3c(c2)OCO3)cn1	FLuc counter 16.9µM (no result: SMN2 splice up)
CSC1=N/C(=C\c2cccnc2)C(=O)N1c1ccccc1	FLuc counter 12µM
CC(C)N(Cc1ccccc1)C(=S)Nc1cccnc1	none
Clc1ccccc1OCc1nc(-c2ccc(Br)o2)no1	ELG1 genotox 23µM, FLuc counter 15µM, SMN2 splice up inconclusive, Rab9 prom act inconclusive
O=C(O)COc1ccccc1/C=N/NC(=O)COc1ccc(-c2ccccc2)cc1	FLuc counter 4.78µM (no result: SMN2 splice up)
CN(C)/C=N/c1cnc(C(=O)c2ccc(Cl)cc2)n1C	ELG1 genotox 6.3µM, FLuc counter 11µM, SMN2 splice up 11µM, Rab9 prom act 1.8µM, NPC1 prom act 1.8µM
CCN=c1scc(-c2ccco2)n1/N=C/c1ccc(O)cc1	ELG1 genotox 11.6µM, FLuc counter 6.75µM, SMN2 splice up inconclusive, Rab9 prom act inconclusive, NPC1 prom act inconclusive
